A selection: hits, their analogues and other compounds. The true share with any hit is near 8.1%.
Shh pathway inh: Hedgehog pathway signaling inhibitors, primary screen, luminescence, Shh-LIGHT2 cells, Gli-luciferase; Shh-LIGHT2 Gli-luciferase reporter, 30 h; inhibition, % (concentration not given with the values); hit rate 2.1% among 22,000;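 active = mean inhibition across valid replicates above about 65%, limit read from the data; inconclusive = mean under the limit, yet half or more replicates past it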;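 also: pathway switched on by Shh-conditioned medium diluted 1 in 25 in low serum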
NOMO-1 viab: NOMO-1 AML cell viability reduction, primary screen, STK33 inhibitor project, CellTiter-Glo luminescence. NOMO-1 AML viability, 72 h. hit rate 7.5% among 37,000. inhibition, % (concentration not given with the values). AID 2330, 2010; in the data active = inhibition above about 80%; inconclusive = no clear call, values can overlap the other calls
MITF inh: inhibitors of MITF, primary screen, MITF inhibitor project, cell-based, luminescence. hit rate 0.28% among 37,000. inhibition, % (test concentration not listed). TRPM1 promoter luciferase, 24 h; in the data active = inhibition above about 85%; inconclusive = no clear call, values can overlap the other calls; inactive = below about 68%;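 also: human melanocyte line stably carrying TRPM1 promoter luciferase reporter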
A number is an active result; . = inactive; ? = inconclusive; / = no result shown.

SMILES	Shh pathway inh	NOMO-1 viab	MITF inh
C=CC(C)(C)[C@@]12CC(=O)C(=O)N3/C(=C/c4cnc[nH]4)C(=O)N[C@]31N(OC)c1ccccc12	.	117.9	.
O=C(O)CCC(=O)OCc1ccccc1	.	.	.
C[C@@H]1CN([C@H](C)CO)C(=O)Cc2cc(NC(=O)Nc3ccc(F)cc3)ccc2O[C@H]1CN(C)Cc1ccc2c(c1)OCO2	.	.	.
C[C@H](CO)N1C[C@H](C)[C@H](CN(C)C(=O)Nc2ccccc2)Oc2ccc(NC(=O)Nc3ccc(C(F)(F)F)cc3)cc2C1=O	.	103.2	.
C[C@H]1CN([C@@H](C)CO)C(=O)Cc2cc(NC(=O)Nc3ccc(C(F)(F)F)cc3)ccc2O[C@H]1CN(C)S(=O)(=O)c1cccs1	.	128.1	.
Cc1ccc(S(=O)(=O)Nc2cccc3c2O[C@@H](CN(C)Cc2ccc(Oc4ccccc4)cc2)[C@H](C)CN([C@@H](C)CO)C3=O)cc1	.	.	.
O=C(NC1CCN(C(=O)c2ccc(Cl)cc2Cl)CC1)c1ccccc1	.	.	.
N#CCCN(Cc1ccccc1)C(=O)c1ccccc1[N+](=O)[O-]	/	.	.
C[C@H](CO)N1C[C@H](C)[C@@H](CN(C)Cc2ccc(C(=O)Nc3ccccc3N)cc2)Oc2c(NC(=O)Nc3ccc(F)cc3)cccc2C1=O	/	125.5	.
Cc1cccc(C(=O)N(CC#N)CC#N)c1	.	.	.
CC(=O)c1cccc(N(CC(=O)Nc2ccc(Br)cc2F)S(C)(=O)=O)c1	/	.	.
CC(C)c1ccc(NC(=O)CSc2nnc(N)s2)cc1	/	.	.
Cc1ccc(S(=O)(=O)N(C)C[C@@H]2Oc3c(NC(=O)Nc4ccc5c(c4)OCO5)cccc3C(=O)N([C@@H](C)CO)C[C@H]2C)cc1	.	.	.
C[C@@H]1CN([C@@H](C)CO)C(=O)c2cccc(NC(=O)C3CCCCC3)c2O[C@H]1CN(C)S(=O)(=O)c1ccc(F)cc1	.	.	.
C[C@@H]1CN([C@@H](C)CO)C(=O)c2cccc(NC(=O)CCCCCC(=O)Nc3ccccc3N)c2O[C@@H]1CN(C)Cc1ccc2c(c1)OCO2	/	?	.
C[C@@H]1CN([C@@H](C)CO)C(=O)c2cc(NC(=O)Nc3ccc4c(c3)OCO4)ccc2O[C@H]1CN(C)Cc1ccc(Oc2ccccc2)cc1	/	.	.
N#CC1=C(N)Oc2c(sc3ccccc23)C1c1ccccc1OC(=O)c1ccccc1Cl (centres undefined)	.	115	.
C[C@@H]1CN([C@@H](C)CO)C(=O)c2cc(NC(=O)Nc3cccc4ccccc34)ccc2O[C@@H]1CN(C)Cc1ccc(Cl)c(Cl)c1	/	93.3	.
COc1ccc(NC(=O)Nc2cccc3c2O[C@H](CN(C)S(=O)(=O)c2ccc(Cl)cc2)[C@@H](C)CN([C@H](C)CO)C3=O)cc1	.	.	.
Cc1ccccc1NC(=O)CSc1nc(-c2ccc(Cl)cc2)cc(C(F)(F)F)n1	/	95	.
CS(=O)(=O)N(CC(=O)Nc1c(F)cccc1F)c1ccc(I)cc1	/	.	.
C[C@H](CO)N1C[C@H](C)[C@@H](CN(C)Cc2ccccc2)Oc2ccc(NC(=O)C3CCCCC3)cc2C1=O	.	.	.
C[C@@H]1CN([C@@H](C)CO)C(=O)c2cccc(NS(=O)(=O)c3ccccc3)c2O[C@@H]1CN(C)Cc1ccc(-c2ccccc2)cc1	.	98	.
CC(=O)NC1=NN(C(C)=O)C(C)(CS(=O)(=O)c2ccc(C)cc2)S1 (centres undefined)	/	.	.
C[C@@H]1CN([C@@H](C)CO)C(=O)Cc2cc(NS(=O)(=O)c3ccc(F)cc3)ccc2O[C@@H]1CN(C)Cc1ccc(Oc2ccccc2)cc1	.	122	.
SMILES	Shh pathway inh	NOMO-1 viab	MITF inh
C[C@H]1CN([C@@H](C)CO)C(=O)c2cc(NC(=O)Nc3ccc(C(F)(F)F)cc3)ccc2O[C@@H]1CN(C)S(=O)(=O)c1cccs1	/	94	.
CC1CC(=O)C2=C(C1)C1OC1C1(O)C2C(=O)c2cccc(O)c2C1O (centres undefined)	.	/	/
Cc1sc(NC(=O)c2ccccc2)c(C(=O)N2CCCCC2)c1C	.	.	.
C[C@H]1CN([C@@H](C)CO)C(=O)Cc2cc(NS(=O)(=O)c3cn(C)cn3)ccc2O[C@@H]1CN(C)C(=O)Nc1ccccc1	.	.	.
C[C@H](CO)N1C[C@H](C)[C@H](CN(C)Cc2ccc(-c3ccccc3)cc2)Oc2ccc(NC(=O)Nc3ccccc3)cc2C1=O	.	.	.
C[C@@H]1CCCCO[C@H](CN(C)C(=O)Nc2ccc(C(F)(F)F)cc2)[C@@H](C)CN([C@H](C)CO)C(=O)c2cc(NC(=O)NC3CCCCC3)ccc2O1	.	.	.
COC(=O)CC1C(=O)NCCN1C(=S)Nc1cccc(OC)c1 (centres undefined)	/	.	.
C[C@H]1CN([C@@H](C)CO)C(=O)c2cccc(NC(=O)c3nc4ccccc4s3)c2O[C@@H]1CN(C)C(=O)Nc1ccc(C(F)(F)F)cc1	.	.	.
C[C@H](CO)N1C[C@H](C)[C@H](CN(C)Cc2ccccc2)Oc2c(NC(=O)Nc3ccc(C(F)(F)F)cc3)cccc2C1=O	.	.	.
COc1ccc(C(=O)CSc2nnc(-c3ccccc3Cl)n2C)cc1OC	/	.	.
COc1ccc(NC(=O)Nc2cccc3c2O[C@@H](CN(C)S(=O)(=O)c2ccc(Cl)cc2)[C@@H](C)CN([C@H](C)CO)C3=O)cc1	91.9	.	.
CC1=C(C(=O)Nc2ccccc2)C(c2ccccc2OCc2ccccc2)n2nnnc2N1 (centres undefined)	/	.	.
O=C1c2ccccc2C(=O)N1C(CO)C(O)c1ccccc1 (centres undefined)	.	.	.
CC(=O)Nc1ccc(NC(=O)CSC2=NC(c3ccccc3)CC(=O)N2)cc1 (centres undefined)	/	.	.
O=C(/C=C/S(=O)(=O)c1ccc(Cl)cc1)c1ccc(F)cc1	.	120	.
N=c1oc2ccccc2cc1C(=O)Nc1ccc(F)cc1	/	120	.
CC(=O)O[C@@H]1CC[C@@]2(C)C(C[C@@H](OC(C)=O)[C@@]3(C)C4=CC(=O)O[C@@H](c5ccoc5)[C@]4(C)CCC23)C1(C)C (some centres undefined)	.	.	.
Cc1noc(C)c1NC(=O)Nc1ccc2c(c1)C(=O)N([C@H](C)CO)C[C@H](C)[C@@H](CN(C)S(=O)(=O)c1c(C)noc1C)OCCCC[C@@H](C)O2	.	.	.
COc1ccc(OC)c(S(=O)(=O)N2CCC(C(=O)Nc3ccc(Cl)cc3)CC2)c1	/	.	.
C[C@@H]1CN([C@@H](C)CO)C(=O)Cc2cc(NC(=O)Nc3ccc4c(c3)OCO4)ccc2O[C@@H]1CN(C)Cc1ccc(C(F)(F)F)cc1	.	94.6	.
C[C@H](CO)N1C[C@H](C)[C@H](CN(C)CC2CCCCC2)Oc2ccc(NC(=O)Nc3cccc4ccccc34)cc2C1=O	.	?	.
C[C@H]1CN([C@@H](C)CO)C(=O)Cc2cc(NS(=O)(=O)c3ccc(F)cc3)ccc2O[C@H]1CN(C)Cc1ccc(Oc2ccccc2)cc1	.	122	.
C[C@H]1CN([C@@H](C)CO)C(=O)Cc2cc(NS(=O)(=O)c3ccc(F)cc3)ccc2O[C@H]1CN(C)Cc1ccc(C(=O)Nc2ccccc2N)cc1	/	140	.
C[C@@H]1CN([C@@H](C)CO)C(=O)c2cccc(NC(=O)c3nc4ccccc4s3)c2O[C@H]1CN(C)S(=O)(=O)c1ccccc1	.	.	.
C[C@@H]1CN([C@H](C)CO)C(=O)Cc2cc(NC(=O)Nc3ccccc3)ccc2O[C@H]1CN(C)CC1CCCCC1	.	?	.
COC(=O)C[C@@H]1C(C(=O)O)=CO[C@@H](O[C@@H]2O[C@H](CO)[C@@H](O)[C@H](O)[C@H]2O)/C1=C\COC(=O)/C=C/c1ccccc1	.	.	.
C[C@@H]1CN([C@@H](C)CO)C(=O)c2cccc(NC(=O)c3nc4ccccc4s3)c2O[C@@H]1CN(C)Cc1ccccc1	.	104	.

Compound activity from PubChem.
